Assay results: PubChem BioAssay (NCATS)
A number with no mark means an inactive call. The source made the active and inactive calls.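 Rule for the calls: active = compounds whose dose series gives a full or clear partial fitted curve of increased nuclear translocation; inconclusive = weak partial curve or effect only at the top dose; inactive = no dose-dependent translocation response.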

Each compound was assayed against Glucocorticoid receptor (Homo sapiens) (UniProt P04150) (assay: GR-GFP Redistribution (AID 450)). Conditions: U2OS GR-GFP nuclear translocation, laser cytometry, 2 h.
Sequence of Glucocorticoid receptor (Homo sapiens) (P04150 whole entry, looked up): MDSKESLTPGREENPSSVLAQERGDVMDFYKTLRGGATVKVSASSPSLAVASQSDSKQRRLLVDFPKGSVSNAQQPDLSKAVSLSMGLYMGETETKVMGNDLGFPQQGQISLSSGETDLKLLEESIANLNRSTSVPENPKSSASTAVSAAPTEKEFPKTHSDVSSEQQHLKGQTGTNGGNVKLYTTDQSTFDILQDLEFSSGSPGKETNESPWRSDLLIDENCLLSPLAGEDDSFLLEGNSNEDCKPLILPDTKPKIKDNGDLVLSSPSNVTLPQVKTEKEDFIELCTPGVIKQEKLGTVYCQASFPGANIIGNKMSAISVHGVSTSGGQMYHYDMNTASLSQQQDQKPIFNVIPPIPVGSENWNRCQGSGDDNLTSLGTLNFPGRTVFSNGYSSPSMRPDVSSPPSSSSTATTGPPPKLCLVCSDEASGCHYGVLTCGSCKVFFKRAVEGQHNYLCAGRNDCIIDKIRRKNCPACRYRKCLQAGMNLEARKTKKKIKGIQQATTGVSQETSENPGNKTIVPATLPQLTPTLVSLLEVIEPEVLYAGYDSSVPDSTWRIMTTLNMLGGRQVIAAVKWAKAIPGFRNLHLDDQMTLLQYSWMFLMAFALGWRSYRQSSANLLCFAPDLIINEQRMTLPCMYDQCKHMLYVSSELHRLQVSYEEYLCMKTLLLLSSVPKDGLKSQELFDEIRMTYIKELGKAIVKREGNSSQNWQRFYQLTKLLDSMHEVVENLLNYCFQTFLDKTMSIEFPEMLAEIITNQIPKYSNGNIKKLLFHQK
Potency is the fitted concentration of half-maximal effect.

Row | Compound | Potency
1 | Nc1[nH]c(=O)ncc1F | > 20.6 µM
2 | C1CCC(C(CC2CCCCN2)C2CCCCC2)CC1 (stereo unspecified) | > 20.6 µM
3 | O=c1oc2c(O)c(O)cc3c(=O)oc4c(O)c(O)cc1c4c23 | > 46 µM
4 | CCn1cc(C(=O)O)c(=O)c2cc(F)c(N3CCNCC3)cc21 | > 20.6 µM
5 | COc1cc2ncnc(Nc3cccc(Cl)c3)c2cc1OC | > 46 µM
6 | CC(C)(Sc1cc(C(C)(C)C)c(O)c(C(C)(C)C)c1)Sc1cc(C(C)(C)C)c(O)c(C(C)(C)C)c1 | > 20.6 µM
7 | CCN(CC)CC#CCOC(=O)C(O)(c1ccccc1)C1CCCCC1 (stereo unspecified) | > 20.6 µM
8 | CC1=CC(=O)c2ccccc2C1=O | > 20.6 µM
9 | CCC(=O)O[C@]1(C(=O)CCl)[C@@H](C)C[C@H]2[C@@H]3CCC4=CC(=O)C=C[C@]4(C)[C@@]3(F)[C@@H](O)C[C@@]21C | < 5.9e-06 µM (active)
10 | Cn1c(=O)c2c(ncn2CC(O)CO)n(C)c1=O (stereo unspecified) | > 20.6 µM
11 | Nc1nc(F)nc2c1ncn2[C@@H]1O[C@H](CO)[C@@H](O)[C@@H]1O | > 20.6 µM
12 | CC[C@H](NC(C)C)[C@H](O)c1ccc(O)c2[nH]c(=O)ccc12 | > 46 µM
13 | N[C@@H](C(=O)N[C@@H]1C(=O)N2C(C(=O)O)=C(Cl)CS[C@H]12)c1ccccc1 | > 20.6 µM
14 | N=C(N)c1ccc(OCCCCCOc2ccc(C(=N)N)cc2)cc1 | > 20.6 µM
15 | Cc1ccc(S(=O)(=O)N[C@@H](Cc2ccccc2)C(=O)CCl)cc1 | > 46 µM
16 | COc1ccccc1OCC(O)COC(N)=O (stereo unspecified) | > 20.6 µM
